Tests used:
Assay in all cases: PBM binding z-score (relative to random genomic background probes); higher = stronger binding; sequences stand for … in GC…GCGATTGACAGCGTAGAATGAAGG
[1] = test system: FXR:RXRa (NR concentration 270 nM, RXRa partner concentration 90 nM)
Summary of the method: (§1)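 On custom Agilent 4×180K arrays, double-stranded probes with 34-nt variable regions carried direct-repeat seeds, single-nucleotide variants, half-site ablations or random human genomic background. Ligand-free nuclear receptor dimers were applied for 1 h, and binding was read with antibodies against each partner (one per run). Binding z-scores come from regression-normalized fluorescence, with the random background probes as reference.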

[2] = test system: LXRa:RXRa (NR concentration 270 nM, RXRa partner concentration 90 nM)
Summary of the method: as §1

[3] = test system: LXRa homodimer (NR concentration 270 nM)
Summary of the method: as §1

[4] = test system: LXRb:RXRa (NR concentration 270 nM, RXRa partner concentration 90 nM)
Summary of the method: as §1

[5] = test system: LXRb homodimer (NR concentration 270 nM)
Summary of the method: as §1

[6] = test system: PPARa:RXRa (NR concentration 270 nM, RXRa partner concentration 90 nM)
Summary of the method: as §1

[7] = test system: PPARg:RXRa (NR concentration 180 nM, RXRa partner concentration 90 nM)
Summary of the method: as §1

[8] = test system: PPARg:RXRa 270nM:90nM, anti-RXR (NR concentration 270 nM, RXRa partner concentration 90 nM)
Summary of the method: as §1

[9] = test system: PPARg:RXRa 30nM:10nM, anti-RXR (NR concentration 30 nM, RXRa partner concentration 10 nM)
Summary of the method: as §1

[10] = test system: PPARg:RXRa 90nM:30nM, anti-RXR (NR concentration 90 nM, RXRa partner concentration 30 nM)
Summary of the method: as §1

Sequence | PBM binding z-score [1] | PBM binding z-score [2] | PBM binding z-score [3] | PBM binding z-score [4] | PBM binding z-score [5] | PBM binding z-score [6] | PBM binding z-score [7] | PBM binding z-score [8] | PBM binding z-score [9] | PBM binding z-score [10]
CCTACTGGTCCATCAGGTCATTGATATCAACGTT | 1.32 | 1.8 | 2.15 | 2.01 | 0.36 | 1.88 | 0.421 | 1.34 | 0.261 | 0.824
AGAATGAGGTTATTAAGATCAGGAAATTGCGGTC | 1.33 | 1.7 | 0.37 | 1.3 | -0.00704 | 2.59 | 1.63 | 1.8 | 0.356 | 1.47
GCCAGCAGGCCATTTGGGTCACTCAATGACGGGC | 0.0652 | -0.0507 | -0.664 | -0.289 | -1.29 | 1.02 | 0.451 | 0.16 | -0.483 | -0.357
ATCTCTATGTAAAGTTCAGTGAAAGATCGATAGA | 0.881 | 1.72 | 1.66 | 1.17 | 0.525 | 1.87 | 2.59 | 3.76 | 2.03 | 3.82
CCTACTGGGCCATTCCGAGGTCATTGATCATATG | 2.71 | 3.36 | 4.85 | 3.28 | 0.27 | 3.5 | 1.58 | 2.59 | 0.281 | 1.54
ATCGAAAGGTCGAAGGTGAGTATCCCCACCCGAA | 3.99 | 3.46 | 0.139 | 2.58 | 0.489 | 4.42 | 4.5 | 4.68 | 2.04 | 3.58
CAAACTAGGTCAAGCGGTCAAAGTCCGCTTCCCG | 5.13 | 4.54 | 4.1 | 2.97 | 0.774 | 5.57 | 8.35 | 7.55 | 5.13 | 7.38
ACAGACAGGTGGTGAAGGTAACTCAGGCTATCAT | -0.0169 | -0.306 | -0.324 | -0.0742 | -0.476 | -0.288 | 0.473 | -0.194 | -0.095 | -0.321
TCATTTAGGTAAAGGTGAAAGTCGAACGATATGA | 1.18 | 1.46 | -0.167 | 1.52 | 0.32 | 3.21 | 3.2 | 4.48 | 4.39 | 4.9
CCTCTGAGGACAACAGGAGGTCAGAGCTGCCAGA | 1.9 | 2.12 | 1.95 | 1.33 | -0.394 | 1.88 | 0.389 | 0.288 | -0.556 | -0.276
CCTGCTAGGGCATGGTCAGCTAATCTACAGTATG | -0.287 | -0.381 | -0.466 | -0.695 | -1.06 | -0.338 | 0.0735 | -0.381 | -0.463 | -0.375
CCTATTAGTTGGCCATAAGGGCAACCGAAGCTCG | 0.403 | 0.0422 | -0.122 | -0.00443 | -0.0843 | 0.154 | 0.332 | 0.665 | -0.257 | 0.493
CAAACTAGCTCAAGAGGTCAAAGTCCGCTTCCCG | 4.69 | 5.44 | 5.42 | 5.16 | 1.67 | 5.04 | 1.65 | 3.87 | 1.52 | 2.88
CCTACCGGGCCAAAGGTCATTGATTCCAATGCTC | 4.82 | 5.29 | 3.7 | 4.97 | 0.797 | 5.89 | 9.76 | 9.09 | 7.65 | 9.83
GTACCAAGGTGTATAGGTCGTTGATGAGTAGGCG | 0.26 | 0.421 | -0.0152 | 0.029 | -0.37 | 0.871 | 0.775 | 0.814 | 0.27 | 0.71
CAAACTAGGTCACGAAAGGTTAAAGTCGAATGAC | 5.89 | 7.18 | 3.46 | 5.5 | 0.758 | 6.04 | 9.67 | 7.92 | 5.98 | 8.04
ACAGACAGGTGAGTGAAGGTATCTCAGCTGGACG | -0.3 | -0.499 | -0.504 | -0.625 | -0.39 | 0.116 | 0.581 | -0.119 | 0.319 | -0.0281
GCGAGTTGGTCAGTAAAAGGTCACACACCGGTCG | 3.43 | 4.42 | 4.78 | 4.07 | 0.343 | 4.36 | 3 | 4.71 | 2.22 | 4.23
CATACAGGGTCAGCTAGGCCAGGGTAGGGACGGC | 4.52 | 2.89 | -0.0552 | 1.98 | 0.437 | 4.12 | 3.01 | 2.84 | 0.569 | 1.95

Sequence | PBM binding z-score [1] | PBM binding z-score [2] | PBM binding z-score [3] | PBM binding z-score [4] | PBM binding z-score [5] | PBM binding z-score [6] | PBM binding z-score [7] | PBM binding z-score [8] | PBM binding z-score [9] | PBM binding z-score [10]
CCTCGGAGGACAACAGGAGGTCACAGCTGCCAGA | 2.75 | 3.93 | 3.82 | 2.82 | -0.268 | 3.42 | 1.76 | 2 | -0.188 | 1.1
TCTGGTAGGTCAGTTGGTCAGCTAACGAGCTGCC | 1.49 | 1.41 | 0.0494 | 1.09 | 0.418 | 2.17 | 1.6 | 2.93 | 2.4 | 2.47
TTACCAAGTTGAGCTGAGGTCGTTGATCCAACTC | 0.614 | 0.638 | -0.367 | 0.536 | -0.873 | 1.03 | -0.512 | 0.423 | 0.243 | -0.0903
CCTGCTAGGTCAATGGTCTGCTAAAGCAGCTCGC | 2.61 | 2.26 | -0.00615 | 1.78 | -0.252 | 2.75 | 2.2 | 2.86 | -0.129 | 1.83
AGAATGAGTTTATACGTAGATCAGGGAAGAAAGT | -0.0777 | -0.0651 | -0.37 | -0.296 | -0.286 | -0.283 | 0.634 | -0.311 | 0.114 | -0.213
CGTACTAGGTCAAGGACAGTGAATCTCCGCACGC | 3.26 | 2.36 | 0.318 | 1.61 | 0.134 | 3.93 | 6.37 | 5.52 | 2.99 | 4.86
TTACCAAGTTGAAAGGTCGTTGATGCACGCCTTG | 2.79 | 2.74 | 0.48 | 2.17 | -0.00674 | 3.78 | 4.15 | 5.58 | 3.84 | 5.07
GATACAGGGTCAAGGACAGAGTACGCGTATTGAT | 6.59 | 4.45 | 0.185 | 4 | 0.413 | 5.54 | 5.7 | 5.61 | 2.93 | 4.51
ACTAGCAGGCCAAGGGTCATTCAAGATTAGTCCG | 3.35 | 3.46 | 1.07 | 3.3 | -0.0105 | 4.72 | 7.69 | 7.28 | 5.9 | 7.5
CCTAGCAGGCCAATCTGGGTCCCTCAAGGCTTGA | -0.114 | -0.609 | -0.704 | -0.838 | -1.11 | -0.178 | -0.823 | -0.653 | -1.08 | -0.919
TAACCTAGGTCATTCAGGGGCCAGTATAGAAAGC | 5.52 | 5.3 | 3.1 | 3.98 | 2.09 | 4.46 | 3.45 | 4.12 | 1.61 | 3.03
CAGCCTAGGTCACGGCCAGTATAGGAGGAACGTT | 4.98 | 3.61 | 0.175 | 2.7 | -0.639 | 4.72 | 4.54 | 4.44 | 1.29 | 3.12
CTCGAAAGGTCGTGCTCAGGTGAGTAAACCAAAC | 5.29 | 3.87 | 0.151 | 3.25 | 0.181 | 4.92 | 2.7 | 4.18 | 0.732 | 2.6
TCATATAGGTAAAGGTGAAAGTGGAACGATATGA | 0.702 | 1.31 | -0.0893 | 1.28 | -0.406 | 3.54 | 4.42 | 4.97 | 4.56 | 5.14
CCTATCAGGCCAATCTGGGTCACTCAAGGCTTGA | 0.68 | 1.71 | -0.155 | 1.02 | 0.106 | 3.29 | 2.26 | 2.47 | 0.43 | 1.76
GCAGACAGGTGAAACGCAGGTAATTCAGGGTGGC | -0.0187 | -0.113 | -0.552 | -0.337 | -1.33 | 0.845 | 0.419 | -0.127 | -0.526 | -0.551
CGTCCAAGGTCAAGTTCAGTGAAAGAGACTCGAA | 8.18 | 5.89 | 2.13 | 4.76 | 2.42 | 5.94 | 5.62 | 5.92 | 2.3 | 4.88
GCGACTGGGACATCAGCAGGTTACCATAACTTAA | -0.41 | -0.456 | -0.462 | -0.188 | -0.768 | 0.248 | 0.495 | -0.264 | -0.28 | -0.281
CCTGGTTGGTCAGGAGGTCACACACCGGATATGA | 3.43 | 3.17 | 1.62 | 3.13 | 0.647 | 3.89 | 2.6 | 3.31 | 0.453 | 1.96
